The nature of test [1]: CEETOX_H295R_PROG: CeeTox H295R High-throughput Steroidogenesis Assay for Progesterone (PROG) (AID 2283442).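 For AC50: human H295R adrenal cells primed with 10 µM forskolin before dosing; progesterone secreted into medium by H295R cells measured by HPLC-MS/MS.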 The conditions noted are these: actives raise or lower the signal. The essentials: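 Adrenal H295R line, forskolin-stimulated (10 uM, 48 h) before dosing. 48 h exposure, 0.1% DMSO vehicle. Secreted progesterone by reverse-phase HPLC with ESI+ MS/MS quantification; DMSO-normalised bidirectional curve fit.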

Read-out in test [2]: Tumor necrosis factor receptor superfamily member 6 (Homo sapiens) (UniProt P25445)
The test is described as follows: LTEA_HepaRG_FAS: Life Technologies and Expression Analysis (LTEA) Assay for Fas cell surface death receptor (FAS) using HepaRG (AID 2283447). The conditions noted are these: mRNA level, 48 h; actives raise or lower the signal. The essentials: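 Differentiated HepaRG cells in serum-free induction medium were exposed 48 h to 8 half-log concentrations up to 100 uM in 0.5% DMSO, in duplicate. FAS mRNA was measured by qRT-PCR normalised to ACTB, GAPDH and POLR2A; bidirectional fit versus DMSO.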

Read-out in test [3]: Fatty acid synthase (Homo sapiens) (UniProt P49327)
The test is described as follows: LTEA_HepaRG_FASN: Life Technologies and Expression Analysis (LTEA) Assay for Fatty Acid Synthase (FASN) using HepaRG (AID 2283448). To be noted: mRNA level, 48 h; actives raise or lower the signal. The essentials:
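In human HepaRG cultures, 48 h chemical exposure (up to 100 uM, 0.5% DMSO) preceded TaqMan qRT-PCR of FASN.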

Read-out in test [4]: Cyclin D2 (CCND2), CCND2 (gene 894)
The test is described as follows: LTEA_HepaRG_CCND2: Life Technologies and Expression Analysis (LTEA) Assay for Cyclin D2 (CCND2) using HepaRG (AID 2283449).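 Note: CCND2 transcript measured by TaqMan qRT-PCR and normalised to three housekeeping genes.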 The conditions noted are these: mRNA level, 48 h; actives raise or lower the signal. The essentials:
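HepaRG, 48 h dosing, 8-pt half-log curve from 100 uM, 0.5% DMSO; duplicate wells. Readout: CCND2 transcript by microfluidic qRT-PCR, housekeeping-normalised; bidirectional fit vs DMSO baseline.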

Read-out in test [5]: Cyclin Dependent Kinase Inhibitor 1A (CDKN1A), CDKN1A (gene 1026)
The test is described as follows: LTEA_HepaRG_CDKN1A: Life Technologies and Expression Analysis (LTEA) Assay for Cyclin Dependent Kinase Inhibitor 1A (CDKN1A) using HepaRG (AID 2283450). To be noted: mRNA level, 48 h; actives raise or lower the signal. The essentials:
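Cryopreserved HepaRG cells were plated and cultured 48 h, then switched to serum-free induction medium. Chemicals (eight half-log concentrations, top 100 uM, 0.5% DMSO) were applied for 48 h. Lysates underwent qRT-PCR for CDKN1A with housekeeping normalization.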

Read-out in test [6]: Cyclin D1 (CCND1), CCND1 (gene 595)
The test is described as follows: LTEA_HepaRG_CCND1: Life Technologies and Expression Analysis (LTEA) Assay for Cyclin D1 (CCND1) using HepaRG (AID 2283451). To be noted: mRNA level, 48 h; actives raise or lower the signal. The essentials:
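Human liver HepaRG line; 48 h dosing, 8 conc. ≤100 uM, 0.5% DMSO; TaqMan qRT-PCR mRNA, 3 housekeeping genes; bidirectional curve fit vs DMSO.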

Read-out in test [7]: catalase (CAT), CAT (gene 847)
The test is described as follows: LTEA_HepaRG_CAT: Life Technologies and Expression Analysis (LTEA) Assay for catalase (CAT) using HepaRG (AID 2283452). To be noted: mRNA level, 48 h; actives raise or lower the signal. In outline:
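HepaRG cells in serum-free induction medium, 0.5% DMSO vehicle, exposed 48 h in duplicate over 8 half-log concentrations from 100 uM. CAT mRNA measured by qRT-PCR, normalized to ACTB, GAPDH, POLR2A; bidirectional fit versus DMSO.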

Read-out in test [8]: flavin-containing dimethylaniline monooxygenases 3 (FMO3), FMO3 (gene 2328)
The test is described as follows: LTEA_HepaRG_FMO3: Life Technologies and Expression Analysis (LTEA) Assay for flavin-containing dimethylaniline monooxygenases 3 (FMO3) using HepaRG (AID 2283453). To be noted: mRNA level, 48 h; actives raise or lower the signal. In outline: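 Eight-point concentration-response in serum-free HepaRG cultures (top 100 uM, 0.5% DMSO, 48 h). Read-out: FMO3 mRNA level normalized to three endogenous control genes, fitted bidirectionally versus vehicle.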

Read-out in test [9]: Cytochrome P450 (CYP1A1), CYP1A1 (gene 1543)
The test is described as follows: LTEA_HepaRG_CYP1A1: Life Technologies and Expression Analysis (LTEA) Assay for Cytochrome P450 (CYP1A1) using HepaRG (AID 2283454). To be noted: mRNA level, 48 h; actives raise or lower the signal. The essentials:
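Induction of CYP1A1 mRNA in a human hepatic cell line was measured 48 h after dosing, with 1 mM phenobarbital as induction positive control and 0.5% DMSO vehicle as baseline for bidirectional curve fitting.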

Read-out in test [10]: CFLAR gene, CFLAR (gene 8837)
The test is described as follows: LTEA_HepaRG_CFLAR: Life Technologies and Expression Analysis (LTEA) Assay for CFLAR gene using HepaRG (AID 2283455). To be noted: mRNA level, 48 h; actives raise or lower the signal. In outline:
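qRT-PCR read-out (Fluidigm/TaqMan) of CFLAR mRNA, normalized to three housekeeping genes, in differentiated human HepaRG cells after 48 h chemical exposure; 8-point half-log series from 100 uM in 0.5% DMSO; bidirectional curve fitting versus DMSO.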

Read-out in test [11]: Forkhead box O1 (FOXO1), FOXO1 (gene 2308)
The test is described as follows: LTEA_HepaRG_FOXO1: Life Technologies and Expression Analysis (LTEA) Assay for Forkhead box O1 (FOXO1) using HepaRG (AID 2283456). The conditions noted are these: mRNA level, 48 h; actives raise or lower the signal. The essentials: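 HepaRG, 48 h exposure, 8-pt half-log series from 100 uM in 0.5% DMSO, duplicates; Fluidigm qRT-PCR mRNA, housekeeping-normalised; bidirectional fit vs DMSO baseline.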

The nature of test [12]: CEETOX_H295R_TESTO: CeeTox H295R High-throughput Steroidogenesis Assay for Testosterone (TESTO) (AID 2283457). The conditions noted are these: actives raise or lower the signal. The essentials:
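Testosterone synthesis is assessed in human adrenocortical H295R cells after 48 h of chemical exposure, using HPLC-MS/MS of extracted medium. Activity is fitted in both directions against DMSO control.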

Read-out in test [13]: growth arrest and DNA damage 45 (GADD45A), GADD45A (gene 1647)
The test is described as follows: LTEA_HepaRG_GADD45A: Life Technologies and Expression Analysis (LTEA) Assay for growth arrest and DNA damage 45 (GADD45A) using HepaRG (AID 2283458). To be noted: mRNA level, 48 h; actives raise or lower the signal. In outline: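 Eight-point concentration-response in HepaRG cells: 48 h chemical exposure, 0.5% DMSO vehicle, top dose 100 uM. Normalized qRT-PCR mRNA readout with bidirectional fitting relative to DMSO.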

Read-out in test [14]: Forkhead box O3 (FOXO3), FOXO3 (gene 2309)
The test is described as follows: LTEA_HepaRG_FOXO3: Life Technologies and Expression Analysis (LTEA) Assay for Forkhead box O3 (FOXO3) using HepaRG (AID 2283459). The conditions noted are these: mRNA level, 48 h; actives raise or lower the signal. In outline: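 qRT-PCR readout of FOXO3 transcript, normalized to three housekeeping genes (ACTB, GAPDH, POLR2A); gain or loss fitted against 0.5% DMSO vehicle. HepaRG cells, 48 h chemical exposure, 8-point half-log series, top 100 uM.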

Read-out in test [15]: ABC Transporter (ABCB1), ABCB1 (gene 5243)
The test is described as follows: LTEA_HepaRG_ABCB1: Life Technologies and Expression Analysis (LTEA) Assay for ABC Transporter (ABCB1) using HepaRG (AID 2283460). The conditions noted are these: mRNA level, 48 h; actives raise or lower the signal. The essentials: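 HepaRG, 48 h exposure, 8-pt half-log series from 100 uM, 0.5% DMSO vehicle, duplicates. Readout: ABCB1 transcript by Fluidigm TaqMan qRT-PCR, housekeeping-normalized; bidirectional curve fit vs DMSO baseline.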

Read-out in test [16]: growth arrest and DNA damage 45 (GADD45B), GADD45B (gene 4616)
The test is described as follows: LTEA_HepaRG_GADD45B: Life Technologies and Expression Analysis (LTEA) Assay for growth arrest and DNA damage 45 (GADD45B) using HepaRG (AID 2283461). To be noted: mRNA level, 48 h; actives raise or lower the signal. The essentials:
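Values are bidirectional concentration-response fits against 0.5% DMSO controls. Underlying data: qRT-PCR mRNA levels in human HepaRG liver cells treated 48 h in serum-free induction medium, eight concentrations topping at 100 uM.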

Read-out in test [17]: ABC Transporter (ABCC3), ABCC3 (gene 8714)
The test is described as follows: LTEA_HepaRG_ABCC3: Life Technologies and Expression Analysis (LTEA) Assay for ABC Transporter (ABCC3) using HepaRG (AID 2283462). The conditions noted are these: mRNA level, 48 h; actives raise or lower the signal. The essentials:
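Differentiated HepaRG liver cells receive test chemicals at eight concentrations (max 100 uM) for 48 h. Expression of ABCC3 is quantified by qRT-PCR against ACTB, GAPDH and POLR2A, and activity is fitted in both directions against the DMSO control.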

The nature of test [18]: CEETOX_H295R_DOC: CeeTox H295R High-throughput Steroidogenesis Assay for DOC (AID 2283439). To be noted: actives raise or lower the signal. In outline: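 H295R, fsk 10 uM ×48 h pre, cmpd ×48 h (0.1% DMSO). Media → MTBE extr. → LC-MS/MS, DOC. Bidirectional fit vs DMSO; MTT viability same wells, re-test diluted if <70%.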
Test [19] in a line: CEETOX_H295R_ESTRONE: CeeTox H295R High-throughput Steroidogenesis Assay for Estrone (AID 2283441).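 Note: estrone secreted into medium measured by LC-MS/MS after dansyl derivatization.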 To be noted: actives raise or lower the signal. In outline:
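Forskolin-stimulated H295R cells are treated 48 h with chemical, and estrone in the medium is measured by LC-MS/MS. Activity is fitted in both directions relative to DMSO controls, with chemicals diluted until MTT viability reaches at least 70%.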

SMILES strings stand for the structures. The source made the active and inactive calls. Rule for the calls: active = hit-call score of the fitted dose curve at least 0.9, where 1 is the maximum; inactive = score below 0.9.

Chain of Fatty acid synthase (Homo sapiens) (P49327 whole entry, looked up): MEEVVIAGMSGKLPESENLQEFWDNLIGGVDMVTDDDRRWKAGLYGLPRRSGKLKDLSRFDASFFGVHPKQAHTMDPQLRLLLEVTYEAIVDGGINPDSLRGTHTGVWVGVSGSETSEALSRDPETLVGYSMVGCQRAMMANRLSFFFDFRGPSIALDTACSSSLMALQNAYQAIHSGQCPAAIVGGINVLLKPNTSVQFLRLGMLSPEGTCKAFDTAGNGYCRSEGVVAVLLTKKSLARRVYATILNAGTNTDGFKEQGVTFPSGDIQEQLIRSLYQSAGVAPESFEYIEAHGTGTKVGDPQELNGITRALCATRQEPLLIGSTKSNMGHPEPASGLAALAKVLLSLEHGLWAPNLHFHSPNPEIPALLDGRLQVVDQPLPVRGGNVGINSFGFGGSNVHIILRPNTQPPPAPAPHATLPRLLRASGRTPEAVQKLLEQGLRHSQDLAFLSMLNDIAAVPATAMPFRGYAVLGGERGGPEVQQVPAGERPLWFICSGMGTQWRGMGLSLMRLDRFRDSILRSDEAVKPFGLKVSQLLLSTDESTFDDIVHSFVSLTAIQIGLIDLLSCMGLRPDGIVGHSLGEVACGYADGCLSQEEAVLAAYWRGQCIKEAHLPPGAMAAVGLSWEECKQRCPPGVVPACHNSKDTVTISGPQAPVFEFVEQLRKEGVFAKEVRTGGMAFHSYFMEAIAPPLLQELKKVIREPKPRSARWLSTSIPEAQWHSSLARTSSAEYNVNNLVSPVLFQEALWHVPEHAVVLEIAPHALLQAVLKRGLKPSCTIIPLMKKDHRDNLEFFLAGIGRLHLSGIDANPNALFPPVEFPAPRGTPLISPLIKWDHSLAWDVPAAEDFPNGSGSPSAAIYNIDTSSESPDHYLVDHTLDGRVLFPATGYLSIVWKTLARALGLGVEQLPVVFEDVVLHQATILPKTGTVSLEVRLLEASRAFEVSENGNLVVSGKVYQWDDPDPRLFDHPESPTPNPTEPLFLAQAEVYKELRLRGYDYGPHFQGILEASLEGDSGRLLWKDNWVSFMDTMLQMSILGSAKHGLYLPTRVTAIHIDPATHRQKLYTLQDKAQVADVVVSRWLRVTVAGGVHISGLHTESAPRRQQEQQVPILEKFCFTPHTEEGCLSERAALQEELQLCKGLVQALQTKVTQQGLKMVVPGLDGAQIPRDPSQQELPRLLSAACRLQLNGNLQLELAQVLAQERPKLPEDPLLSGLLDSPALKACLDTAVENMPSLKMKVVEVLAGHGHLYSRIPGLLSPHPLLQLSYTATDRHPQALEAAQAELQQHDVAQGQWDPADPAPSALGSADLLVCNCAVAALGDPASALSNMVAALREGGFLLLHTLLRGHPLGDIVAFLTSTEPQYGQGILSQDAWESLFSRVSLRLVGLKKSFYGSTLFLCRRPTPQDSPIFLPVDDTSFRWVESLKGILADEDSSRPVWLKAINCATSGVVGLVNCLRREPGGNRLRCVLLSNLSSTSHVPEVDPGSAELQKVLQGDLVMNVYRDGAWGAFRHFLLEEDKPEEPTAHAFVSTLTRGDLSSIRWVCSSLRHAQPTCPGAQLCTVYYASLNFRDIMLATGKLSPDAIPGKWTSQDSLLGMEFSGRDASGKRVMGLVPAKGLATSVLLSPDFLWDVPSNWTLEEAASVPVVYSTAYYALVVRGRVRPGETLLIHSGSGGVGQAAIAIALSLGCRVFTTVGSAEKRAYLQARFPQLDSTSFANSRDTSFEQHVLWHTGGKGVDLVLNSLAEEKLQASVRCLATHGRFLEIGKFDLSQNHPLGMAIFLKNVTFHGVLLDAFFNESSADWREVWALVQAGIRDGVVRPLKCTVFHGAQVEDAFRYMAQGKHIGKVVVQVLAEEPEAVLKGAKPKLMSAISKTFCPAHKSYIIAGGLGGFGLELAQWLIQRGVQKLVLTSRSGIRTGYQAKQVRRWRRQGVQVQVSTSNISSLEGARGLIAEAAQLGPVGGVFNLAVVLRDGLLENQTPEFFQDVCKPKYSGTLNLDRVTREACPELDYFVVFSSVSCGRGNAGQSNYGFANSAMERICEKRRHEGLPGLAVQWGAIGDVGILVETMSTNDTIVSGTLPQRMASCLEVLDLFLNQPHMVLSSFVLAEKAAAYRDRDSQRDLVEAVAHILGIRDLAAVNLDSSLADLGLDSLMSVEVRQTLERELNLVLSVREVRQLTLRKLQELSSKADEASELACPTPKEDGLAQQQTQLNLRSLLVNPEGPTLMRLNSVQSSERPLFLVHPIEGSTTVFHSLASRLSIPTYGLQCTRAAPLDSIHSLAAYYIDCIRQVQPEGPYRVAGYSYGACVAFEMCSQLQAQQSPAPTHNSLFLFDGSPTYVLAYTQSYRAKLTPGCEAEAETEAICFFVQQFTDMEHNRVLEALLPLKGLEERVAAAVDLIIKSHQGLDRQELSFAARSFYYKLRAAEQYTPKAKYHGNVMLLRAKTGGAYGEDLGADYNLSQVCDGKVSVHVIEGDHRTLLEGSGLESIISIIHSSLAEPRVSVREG

With `CNS(=O)(=O)c1cc(C(=O)N2CCC(CCN3C4CCC3CC(n3c(C)nc5ccccc53)C4)(c3cccc(F)c3)CC2)c(Cl)cc1F` (stereo not drawn), the result in test [1], in [2], in test [3], in test [4], in test [6] and in [9] was inactive. The compound was classed as inactive in [10], in test [11], in [12], in test [13], in [14] and in test [15]. Moreover, the compound was classed as inactive in test [16]. Further, the concentration at half-maximal activity (AC50) (as a rule, the midpoint of the concentration-response curve, whichever way the signal moves) in [5] is 31 µM (active); in [7], 15.6 µM (active); in [8], 24.2 µM (active); in test [17], 12.5 µM (active).

On to `O=C(O)c1cccc(N(Cc2cccnc2)c2ccc(OC(F)F)c(OC(F)F)c2)c1`, for which the compound was classed as inactive in test [1], in [2], in [5], in [6], in [7] and in [8]. The compound was classed as inactive in test [10], in [11], in [12], in test [13], in [14] and in [16]. The call in [17] was inactive. The AC50 in [3] is 81.3 µM (active); in [4] it was 0.00643 µM (active); in test [9] it was 50 µM (active).

On to `CCCCCCCCCCCCCCCO`, for which the concentration at half-maximal activity (AC50) in test [1] is 14.8 µM (active). For the same compound, the result in [2], in test [3], in test [4], in [5], in test [6] and in test [7] was inactive. The compound was classed as inactive in [8], in test [10], in test [11], in test [13], in test [14] and in test [16]. Also, the compound was called inactive in test [17].

Take `CCCCCCCCO`: the result in test [18], in test [19], in [1], in test [2], in test [3] and in test [4] was inactive. Moreover, the compound was classed as inactive in [5], in test [6], in test [7], in test [8], in test [10] and in [11]. The compound was called inactive in [13], in test [14], in test [16] and in test [17].
